According to PubChem BioAssay (NCATS):
Results filed as inconclusive are left out. A call without a number means that no potency is given here. Some compounds were tested as several samples or in several runs, with calls that do not always agree. Calls of active or inactive are those of the source. Calls come from the whole dose curve; as a rule, active = well fitted inhibition curve with a large enough effect; inconclusive = small, poorly fitted or top-dose-only effect; inactive = flat fitted curve, though single readings scatter.

Columns and labels:
Assay in all cases: qHTS profiling for inhibitors of Plasmodium falciparum proliferation (AID 504749); note: nearly all actives have a fitted effect of over 60% in size
Settings in all cases: P. falciparum in erythrocytes, SYBR Green DNA, 72 h; series mostly up to 28.7 µM
CP329 = tested on: CP329
Method in brief: (§1)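 P. falciparum-infected erythrocytes (0.3% parasitemia, 2.5% hematocrit final) were exposed to compounds for 72 h at 37 C in 5% CO2, then lysed with SYBR Green buffer overnight at room temperature; parasite DNA fluorescence was normalized to artemisinin and DMSO controls.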

CP335 = tested on: CP335
Method in brief: as §1

DFO2036 = tested on: DFO2036
Method in brief: as §1

DIV14 = tested on: DIV14
Method in brief: as §1

DIV17 = tested on: DIV17
Method in brief: as §1

DIV30 = tested on: DIV30
Method in brief: as §1

Dd2 = tested on: Dd2
Method in brief: as §1

ECU = tested on: ECU
Method in brief: as §1

FAB9 = tested on: FAB9
Method in brief: as §1

GB4 = tested on: GB4
Method in brief: as §1
Potency is the fitted concentration of half-maximal effect.

| SMILES | outcome (CP329) | Potency (CP335) | outcome (DFO2036) | Potency (DIV14) | Potency (DIV17) | outcome (DIV30) | Potency (Dd2) | Potency (ECU) | outcome (FAB9) | Potency (GB4) |
| --- | --- | --- | --- | --- | --- | --- | --- | --- | --- | --- |
| CCN(CC)C(=O)c1ccc(O)c(OC)c1 | inactive | inactive | inactive | inactive | inactive | inactive | inactive | inactive | inactive | inactive |
| C[C@@H](O)[C@H]1C(=O)N2C(C(=O)O)=C(S[C@@H]3CN[C@H](C(=O)N(C)C)C3)[C@H](C)[C@H]12 | inactive | inactive | inactive | inactive | inactive | inactive | inactive | inactive | inactive | inactive |
| CCCNC(=O)NS(=O)(=O)c1ccc(Cl)cc1 | inactive | inactive | inactive | inactive | inactive | inactive | inactive | inactive | inactive | inactive |
| O=C(O)c1c(Cl)c(Cl)c(Cl)c(Cl)c1-c1c2cc(I)c(=O)c(I)c-2oc2c(I)c(O)c(I)cc12 | inactive | inactive | inactive | inactive | inactive | inactive | inactive | inactive | inactive | inactive |
| COc1ccc(Cc2nccc3cc(OC)c(OC)cc23)cc1OC | inactive | inactive | inactive | inactive | inactive | inactive | inactive | inactive | inactive | inactive |
| CCCCC1C(=O)N(c2ccccc2)N(c2ccccc2)C1=O | – | – | – | – | – | – | inactive | 8.91 µM (active) and inactive | inactive | 12 µM (active) |
| O=C1NCC2(CCN(CCc3ccccc3)CC2)O1 | inactive | inactive | inactive | inactive | inactive | inactive | inactive | inactive | inactive | inactive |
| CC(=O)CCCCn1c(=O)c2c(ncn2C)n(C)c1=O | inactive | inactive | inactive | inactive | inactive | inactive | inactive | inactive | inactive | inactive |
| CC/C(=C(\c1ccccc1)c1ccc(OCCN(C)C)cc1)c1ccccc1 | inactive | – | inactive | 13.5 µM (active) | – | – | – | – | inactive | 10.7 µM (active) |
| O=C1Nc2ccc(Cl)cc2C(C#CC2CC2)(C(F)(F)F)O1 (stereo not given) | inactive | – | inactive | – | – | inactive | inactive | inactive | inactive | – |
| O=C1NC(=O)C(c2ccccc2)(c2ccccc2)N1 | inactive | inactive | inactive | inactive | inactive | inactive | inactive | inactive | inactive | inactive |
| CCOC(=O)O[C@]1(C(=O)OCCl)CC[C@@H]2[C@H]3CCC4=CC(=O)C=C[C@]4(C)[C@@H]3[C@@H](O)C[C@@]21C | inactive | inactive | inactive | inactive | inactive | – | inactive | inactive | inactive | inactive |
| CC(=O)O[C@]1(C(C)=O)CC[C@H]2[C@@H]3C=C(Cl)C4=CC(=O)[C@@H]5C[C@@H]5[C@]4(C)[C@H]3CC[C@@]21C | inactive | – | inactive | – | – | – | inactive | inactive | inactive | – |
| NC(N)=Nc1nc(CSCC/C(N)=N/S(N)(=O)=O)cs1 | inactive | inactive | inactive | inactive | inactive | inactive | inactive | inactive | inactive | inactive |
| Cc1cnc(C(=O)O)c[n+]1[O-] | inactive | inactive | inactive | inactive | inactive | inactive | inactive | inactive | inactive | inactive |
| CCN1CCC[C@H]1CNC(=O)c1cc(S(N)(=O)=O)ccc1OC | inactive | inactive | inactive | inactive | inactive | inactive | inactive | inactive | inactive | inactive |
| O=C(O)Cc1cccc2ccccc12 | inactive | – | inactive | inactive | inactive | inactive | inactive | inactive | inactive | inactive |

| SMILES | outcome (CP329) | Potency (CP335) | outcome (DFO2036) | Potency (DIV14) | Potency (DIV17) | outcome (DIV30) | Potency (Dd2) | Potency (ECU) | outcome (FAB9) | Potency (GB4) |
| --- | --- | --- | --- | --- | --- | --- | --- | --- | --- | --- |
| CC(=O)c1ccc(S(=O)(=O)NC(=O)NC2CCCCC2)cc1 | inactive | inactive | inactive | inactive | inactive | inactive | inactive | inactive | inactive | inactive |
| NCCS | inactive | inactive | inactive | inactive | inactive | inactive | inactive | inactive | inactive | inactive |
| C[N+](C)(C)CCCCCC[N+](C)(C)C | inactive | inactive | inactive | inactive | inactive | inactive | inactive | inactive | inactive | inactive |
| CCCCCN(C)CCC(O)(P(=O)(O)O)P(=O)(O)O | inactive | inactive | inactive | inactive | inactive | inactive | inactive | inactive | inactive | inactive |
| Cc1cccc(C)c1OCC(C)N (stereo not given) | inactive | – | inactive | – | – | – | – | inactive | inactive | 13.5 µM (active) |
| CCN(CC)CCOC(=O)c1ccc(N)cc1 | inactive | inactive | inactive | inactive | inactive | inactive | inactive | inactive | inactive | inactive |
| O=c1[nH]cnc2c1ncn2[C@H]1CC[C@@H](CO)O1 | inactive | inactive | inactive | inactive | – | inactive | inactive | inactive | inactive | – |
| COCCCCC(=NOCCN)c1ccc(C(F)(F)F)cc1 | – | – | – | 6.75 µM (active) | 6.75 µM (active) | – | – | – | – | 5.36 µM (active) |
| O=C(NCCN1CCOCC1)c1ccc(Cl)cc1 | inactive | inactive | inactive | inactive | inactive | inactive | inactive | inactive | inactive | inactive |
| CC(=O)N[C@@H](CS)C(=O)O | inactive | inactive | inactive | inactive | inactive | inactive | inactive | inactive | inactive | inactive |
| Clc1ccc(Cn2c(CN3CCCC3)nc3ccccc32)cc1 | inactive | inactive | inactive | – | – | – | inactive | inactive | inactive | – |
| CC1(C)O[C@H]2C[C@@H]3[C@H]4CCC5=CC(=O)C=C[C@]5(C)[C@@]4(F)[C@@H](O)C[C@]3(C)[C@]2(C(=O)CO)O1 | inactive | inactive | inactive | – | inactive | – | inactive | inactive | inactive | inactive |
| COc1ccccc1N1CCN(CCCNc2cc(=O)n(C)c(=O)n2C)CC1 | inactive | inactive | inactive | inactive | inactive | inactive | inactive | inactive | inactive | inactive |
| CCN(CC)CCNC(=O)c1ccc(N)cc1 | inactive | inactive | inactive | inactive | inactive | inactive | inactive | inactive | inactive | inactive |
| CC1=C(/C=C/C(C)=C/C=C/C(C)=C/C(=O)Nc2ccc(O)cc2)C(C)(C)CCC1 | – | – | – | 16.9 µM (active) | 16.9 µM (active) | – | 11.2 µM (active) | – | – | 10.7 µM (active) |
| O=C(O)c1cc(-c2ccccc2)nc2ccccc12 | inactive | inactive | inactive | inactive | inactive | inactive | inactive | inactive | inactive | inactive |
| CN(C)CCC(c1ccccc1)c1ccccn1 (stereo not given) | – | 7.57 µM (active) | inactive | 6.75 µM (active) | 9.53 µM (active) | – | inactive | inactive | inactive | 7.57 µM (active) |
